Records with an inconclusive call do not appear. Where a call stands in place of a potency, no number is given. Activity calls are given as the source filed them. Unless noted, calls come from the whole dose curve; as a rule, active = well fitted curve in the direction sought with a large enough effect; inconclusive = small, poorly fitted or top-dose-only effect, or another doubt; inactive = no such curve, though single readings can be large; an effect the other way counts as inactive or inconclusive.
Legend:
[1] = target: Phospholipid hydroperoxide glutathione peroxidase GPX4 (Homo sapiens) (UniProt P36969); experiment: Primary qHTS Assay for Inhibitors of Recombinant Selenoprotein Glutathione Peroxidase 4 (GPX4) (AID 1845192); note: nearly all actives have a fitted effect of over 65% in size; note: potency is the fitted concentration of half-maximal effect
How it was run: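 NADPH consumption followed by fluorescence at 340/450 nm, t=0 and after 15 min at room temperature. Reaction started with cumene hydroperoxide (0.5 mM final) after 30 min compound–GPX4 preincubation; final 200 nM GPX4, 100 nM GR, 1 mM GSH, 0.5 mM NADPH.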

[2] = target: Luciferin 4-monooxygenase (Photinus pyralis) (UniProt P08659); experiment: Primary firefly luciferase (FLuc) qHTS assay for identification of artifact compounds. (AID 1845220); note: nearly all actives have a fitted effect of over 60% in size
How it was run: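 Cell-free, 1536-well qHTS. Buffer pH 7.6 with 0.01% Tween-20 and 0.05% BSA; 10 uM D-luciferin, 10 uM ATP; 10 nM P. pyralis luciferase; luminescence after 5 min.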

[3] = tested on: Nanoluciferase (engineered Oplophorus gracilirostris luciferase); experiment: Primary Nanoluciferase (NLuc) qHTS assay for identification of artifact compounds. (AID 1845222); note: potency is the fitted concentration of half-maximal effect
How it was run: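 Compounds are pinned into diluted (1:55) conditioned medium of NLuc-expressing S16 cells and held 15 min at room temperature protected from light. Nano-Glo substrate follows, and luminescence is read 5 min later.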

[4] = Primary fluorescence-based thiol-reactive (MSTI) qHTS assay for identification of artifact compounds. (AID 1845221); note: nearly all actives have a fitted effect of over 65% in size; note: potency is the fitted concentration of half-maximal effect
How it was run: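 Thiol-reactive compounds detected by quenching of 4 uM MSTI fluorescence (525/598 nm) after 1 h room-temperature dark incubation in PBS pH 7.4, 2% DMSO. qHTS titration; percent inhibition Hill-fitted against Acetyl-MSTI/MSTI controls.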

[5] = Primary redox qHTS assay for identification of artifact compounds. (AID 1845223)
How it was run: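 Redox-cycling detection via DTT (250 uM final) oxidation coupled to Amplex Red (25 uM)/HRP (250 mU/mL) in HBSS. 15 min preincubation plus 30 min after DTT, room temperature. Ex/Em 525/598 nm; 4-parameter Hill fit against DMSO and 10 uM DA3003.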

[6] = qHTS drug screen for cell cycle checkpoint inhibitors in PARPi-resistant BRCA-mutant ovarian cancer cell lines. (AID 1963452; calls by dose curve); settings: PEO1/OlaR viability, CellTiter-Glo luminescence, 96 h, stronger effect = lower value
How it was run: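 PEO1, PEO4 and PEO1/OlaR ovarian cancer cells, 600 per well, exposed 96 h at 37C to a dilution series. Viability read by CellTiter-Glo luminescence, normalized to DMSO and empty wells; activity summarized as Z-AUC.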

[7] = measured here: PEO1 parental Z-AUC

Sequence of Phospholipid hydroperoxide glutathione peroxidase GPX4 (Homo sapiens) (P36969 whole entry, looked up): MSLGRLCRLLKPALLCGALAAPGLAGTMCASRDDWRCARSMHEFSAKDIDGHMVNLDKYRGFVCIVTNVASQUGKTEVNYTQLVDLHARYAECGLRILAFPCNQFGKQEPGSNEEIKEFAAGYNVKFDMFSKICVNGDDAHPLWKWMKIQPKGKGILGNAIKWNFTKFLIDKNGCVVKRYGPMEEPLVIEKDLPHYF

| Structure (SMILES) | Potency [1] | Potency [2] | Potency [3] | Potency [4] | Potency [5] | Z-AUC [6] | Z-AUC [6, 7] | Z-AUC ([6]; measured here: PEO4 Z-AUC) |
| --- | --- | --- | --- | --- | --- | --- | --- | --- |
| CN(CCc1ccc(Nc2ncc(-c3cccnc3)s2)cc1)Cc1ccccc1 | inactive | inactive | inactive |  |  |  |  |  |
| C=C[C@H]1CN2CC[C@H]1C[C@@H]2C(O)c1ccnc2ccc(OC)cc12 (stereo not given in full) | inactive | inactive | inactive | inactive | inactive |  |  |  |
| COc1cc2nc(N3CCC(N4CCCCC4)CC3)nc(NC3CCCCCC3)c2cc1OC |  | inactive | inactive | inactive | inactive |  |  |  |
| COc1cc2oc(-c3ccc(O)cc3O)cc2c(OC)c1CC=C(C)C | inactive | inactive | inactive | 6.56 µM (active) | inactive |  |  |  |
| CC(Oc1ccc2[nH]nc(/C=C/c3cnn(CCO)c3)c2c1)c1c(Cl)cncc1Cl (stereo not given) | inactive |  | inactive |  |  |  |  |  |
| OCC1OC(Oc2cc(O)cc(/C=C/c3ccc(O)cc3)c2)C(O)C(O)C1O (stereo not given) | inactive |  | inactive | 2.93 µM (active) | inactive |  |  |  |
| CCCNc1ccc2ncc(-c3ccc4[nH]ncc4c3)n2n1 |  | inactive | inactive |  | inactive |  |  |  |
| NCc1c[nH]c(=S)n1[C@@H]1CCc2c(F)cc(F)cc2C1 |  | inactive | inactive |  | inactive |  |  |  |
| CC(C)c1c2cc(-c3ccnc(NC4CCC(NC5CCOCC5)CC4)n3)ccc2nn1C (stereo not given) | 9.04 µM (active) | inactive | inactive | inactive | inactive | -1.95 (inactive) | -2.05 | -1.88 |
| CCC1C(=O)N(C)c2cnc(Nc3ccc(C(=O)NC4CCC(N5CCN(CC6CC6)CC5)CC4)cc3OC)nc2N1C(C)C (stereo not given) | inactive |  | inactive | inactive |  |  |  |  |
| COc1cc2nc(N3CCCC3)nc(NCCCCCN3CCCC3)c2cc1OC |  | inactive | inactive | inactive | inactive |  |  |  |
| CCOc1ccc(NC(=S)N2CCC(C(O)(c3ccccc3)c3ccccc3)CC2)cc1 |  | inactive | inactive | inactive | inactive |  |  |  |
| Cc1cc(=O)oc2c(C=O)c(O)ccc12 |  | inactive | inactive |  | inactive |  |  |  |
| CC(=O)SCC(=O)c1ccc(NS(=O)(=O)c2ccc(OCCCN(C)C)cc2)nc1 | inactive | inactive | inactive |  | inactive |  |  |  |
| CNC(=O)c1ccccc1Nc1nc(Nc2ccc3c(c2OC)CCCC(N2CCN(CCO)CC2)C3)ncc1Cl (stereo not given) | inactive | inactive | inactive | inactive | inactive |  |  |  |
| CS(=O)(=O)c1ccc(-c2nnc(/C=C/c3nnc(-c4ccc(C#N)cc4)o3)n2-c2ccccc2Cl)nc1 |  | inactive | 12 µM (active) | inactive | inactive | -0.316 (inactive) | 0.177 | -0.0878 |
| COc1ccc2cc(C(C)C(=O)Oc3ccc(C(N)=S)cc3)ccc2c1 (stereo not given) |  | inactive | inactive | inactive | inactive |  |  |  |
| CCNC(=O)Nc1ccc(-c2nc3c(c(N4CCOC[C@@H]4C)n2)CCN(c2ncccn2)C3)cc1 | inactive | inactive | inactive | inactive | inactive |  |  |  |
| CCc1c(C)nc2c(-c3cnn(-c4cc(CO)ccn4)c3)c[nH]n2c1=O |  | inactive | inactive |  |  |  |  |  |
| Cc1ccc(S(=O)(=O)Cc2nc(-c3ccc(C(=O)NCc4cccnc4)cc3)oc2C)cc1 |  | inactive | inactive | inactive | inactive | -1.97 (inactive) | -3.12 | -2.76 |
| CC(=O)OC1C(=O)C2(C)C(O)CC3OCC3(OC(C)=O)C2C(OC(=O)c2ccccc2)C2(O)CC(OC(=O)C(O)C(NC(=O)c3ccccc3)c3ccccc3)C(C)=C1C2(C)C (stereo not given) | inactive |  | inactive | inactive | inactive |  |  |  |
| Cc1nc([C@](C)(O)CO)sc1-c1cnc(N)c(O[C@H](C)c2cc(F)ccc2-n2nccn2)c1 | inactive | inactive | inactive | inactive |  | 1.59 (inactive) | 0.437 | -0.14 |
| Cc1cc(Nc2ccc(NC(=O)c3ccc(Nc4ccnc5ccccc45)cc3)cc2)nc(N)n1 | inactive | inactive | inactive |  | inactive |  |  |  |
| NC(=O)Nc1cc(-c2cccc(F)c2)sc1C(=O)NC1CCCNC1 (stereo not given) | inactive | inactive | inactive | inactive | inactive |  |  |  |
| CC(C)Oc1ccc(C(=O)NC(CNC(=O)CN(C)C)Cc2ccc(-c3cn4cccc(C(C)O)c4n3)cc2)cc1Cl (stereo not given) | inactive | inactive | inactive | inactive | inactive |  |  |  |

From PubChem BioAssay (NCATS)
